Source: PubChem (several laboratories)
EBV LMP1 NFkB = inhibitors of Epstein-Barr LMP1-induced NF-kappaB reporter; LMP1-induced NF-kappaB luciferase reporter cells, luminescence; actives 0.69% (n = 350,000); inhibition, % at 12.5 µM; in the data active = inhibition above about 41%
TWEAK Fn14 block = inhibitors of TWEAK-Fn14 interaction signaling | AID 1159606 | inhibition, % at 10 µM | actives 2% (n = 360,000) | TWEAK-stimulated Fn14 reporter cells, luciferase luminescence, 8 h; in the data active = inhibition above about 50%
HIF-2a inh = inhibitors of HIF-2a. 786-0 RCC cells HIF-2a reporter, luciferase luminescence, overnight. inhibition, % at 18.8 µM. actives 0.72% (n = 360,000). AID 624352;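 active = inhibition of the luminescence signal of 40% or more relative to plate controls, in a single-dose primary screen at 18.75 µM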
TRPM1 prom inh = reduces MITF-dependent TRPM1 promoter luciferase signal; AID 488899; actives 0.83% (n = 330,000); SK-MEL-5 TRPM1 promoter luciferase, 24 h; inhibition, % at 12.5 µM;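 active = mean inhibition across replicates of 60% or more, whatever share of single replicates reaches that level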
TROY NFkB inh = inhibitors of TROY-dependent NF-kB signaling | Q293 LMP1-TROYcd NF-kB luciferase reporter, 4 h | inhibition, % at 10 µM | actives 0.98% (n = 360,000) | AID 1347056;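 active = compounds whose plate-normalised and pattern-corrected inhibition of the luciferase reporter signal at the single screening dose is 50% or more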
Peg3 prom inh = reduces Peg3 promoter-driven luciferase expression in HeLa | HeLa PEG-Prom luciferase reporter, luminescence, overnight | inhibition, % at 20 µM | actives 1.7% (n = 360,000) | AID 588405;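 active = inhibition of at least 50% at 20 µM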
Numbers stand for hits; . = inactive; ? = inconclusive; / = not tested or not shown. An excerpt weighted towards active compounds, which were near 4% of everything screened.

SMILES	EBV LMP1 NFkB	TWEAK Fn14 block	HIF-2a inh	TRPM1 prom inh	TROY NFkB inh	Peg3 prom inh
Cc1cccc(NC(=O)CSc2nc3c([nH]c4ccccc43)c(=O)n2C)c1	.	.	.	/	.	.
Cc1[nH]ccc2cc3nc4ccccc4c3cc12	.	.	.	/	.	.
Cc1cc(C(=O)COC(=O)c2cc(Cl)ccc2N)c(C)n1Cc1ccco1	.	.	.	.	.	.
C=CCn1cnc2c(c1=O)c1nc3ccccc3nc1n2/N=C/c1cc(OC)c(OC)c(OC)c1	.	.	.	.	.	.
COc1ccc(C2CC(O)(c3ccccc3)Oc3cc(OC)c(OC)c(OC)c32)cc1 (stereo not given)	.	.	.	.	.	.
O=C1c2ccccc2OC2(C=Cc3ccccc3O2)N1Cc1ccccc1 (stereo not given)	.	76.0	.	.	/	.
CC(CC1C(C#N)=C(N)SC(N)=C1C#N)c1ccccc1 (stereo not given)	.	.	.	.	50	.
CCC1CCCCN1C(=O)Cn1nc([N+](=O)[O-])c(Cl)c1C (stereo not given)	.	.	.	.	.	.
COc1cc(/C=N/NC(=O)c2cc(C34CC5CC(CC(C5)C3)C4)[nH]n2)ccc1O	81.1	.	.	.	.	.
CC(=O)Nc1ccc(S(=O)(=O)N2CCN(c3cc(C)nc4ccccc34)CC2)cc1	.	.	.	.	.	.
COc1cc(/C=C2\SC(N)=NC2=O)cc(Cl)c1O	.	.	.	.	.	.
COc1ccc(CN(C)C(=O)CCCNC(=O)c2ccc(Cl)cc2)cc1	.	.	.	.	.	.
Cc1ccc(C)c(NC(=O)c2cc3ccccc3o2)c1	.	.	.	.	.	.
CCc1nc(NCC2CCCO2)c2oc3ccccc3c2n1 (stereo not given)	.	87	.	.	/	.
CC1CCCCC1NC(=O)CSc1nnc(CC(=O)Nc2ccccc2F)n1C (stereo not given)	.	.	.	.	.	.
CCCCCCCCCCCCCCCC[N+](C)(C)CCN(Cc1ccc(OC)cc1)c1ncccn1	.	.	86	103	.	105
COc1cccc(/C=C/c2ccc3cccc(O)c3n2)c1OC	.	82	.	.	.	90
Cc1ccc(C(=O)Nc2ccc3c(c2)OCCO3)cc1	43.4	84.0	.	.	.	.
COC(=O)C1CC2(C(=O)OC)CC(C(=O)OC)(CC(C(=O)OC)C2=O)C1=O (stereo not given)	.	.	.	.	.	.
O=c1[nH]c(=O)n(Cc2ccco2)c2c1C(C(F)(F)F)(C(F)(F)F)N=C(CCc1ccccc1)N2	.	.	.	.	.	55
COc1ccc(CNC(=S)Nc2ccc(Br)cc2)cc1	.	64	.	.	.	.
O=C(N/N=C/c1cccs1)c1ccccn1	.	.	.	.	.	.
CCn1cnc2sc(C(=O)Nc3ccc4c(c3)OCO4)c(C)c2c1=O	.	57	.	.	/	.
C[C@H](NC(=O)C1CCN(S(=O)(=O)c2ccccc2)CC1)C(=O)NCc1ccncc1	.	.	.	/	.	.
O=c1c(Cc2ccccc2)c(O)c2cccc3c4c(n1c23)CCCC4	.	.	.	.	54	.
SMILES	EBV LMP1 NFkB	TWEAK Fn14 block	HIF-2a inh	TRPM1 prom inh	TROY NFkB inh	Peg3 prom inh
COc1ccc(-c2nc3ccccc3n2Cc2ccc(C)cc2)cc1	.	.	.	.	.	.
CCC(=O)c1ccc(OCC(=O)OCC(=O)c2cc(C)n(CC3CCCO3)c2C)cc1 (stereo not given)	.	.	.	.	.	.
Cc1ccccc1C(=O)N1CCN(c2ccc(NC(=O)c3ccco3)cc2Cl)CC1	51	.	.	.	.	.
OC(CN1CCN(c2ccccn2)CC1)Cn1c2ccc(Cl)cc2c2cc(Cl)ccc21 (stereo not given)	.	51.8	.	.	.	.
CC(c1ccco1)N(C(=O)c1ccccc1NS(=O)(=O)c1ccc(Cl)c([N+](=O)[O-])c1)c1ccccn1 (stereo not given)	.	.	.	.	71	.
CN1C(=O)C(CCC(N)=O)NC1=S (stereo not given)	.	.	.	.	.	.
COc1ccc(S(=O)(=O)N(C)C[C@H]2Oc3cc(Br)ccc3S(=O)(=O)N([C@H](C)CO)C[C@H]2C)cc1	.	.	.	/	.	.
COc1ccc(S(=O)(=O)N2CCCC(C(=O)NCc3ccco3)C2)cc1Cl (stereo not given)	.	86	.	.	.	.
CCCC(=O)C1=C(O)C(C(=O)OC)C(C)(C)CC1=Nc1ccncc1 (stereo not given)	77.1	.	.	.	.	.
CC(=O)Nc1ccc(NC(=O)C(C)OC(=O)c2c(NC(C)=O)sc(C)c2C)cc1 (stereo not given)	.	.	.	.	.	.
Cc1ccnc(NC(=O)C2CC(=O)N(Cc3ccccc3)C2)c1 (stereo not given)	.	.	.	.	.	.
CC(=O)NCCCNC(=S)NCCCN(Cc1ccc(Cl)cc1)c1ccc(Br)cn1	/	.	.	/	.	.
CCOCCCNC(=O)/C(C#N)=C/c1ccc([N+](=O)[O-])o1	.	.	.	61.4	.	101.0
CC(=O)Nc1ccc(C(=O)CCl)cc1	.	.	.	.	.	.
CSc1ccccc1C(=O)N1CCc2ccc(NC(=O)c3ccccn3)cc2C1	.	60	.	/	74	.
CN1CCN(CCOC2Cc3ccccc3Sc3ccc(Cl)cc32)CC1 (stereo not given)	.	.	.	.	.	.
COc1cc(CNC[C@H]2O[C@@H](n3cc(C)c(=O)[nH]c3=O)C[C@@H]2O)ccc1OCc1cccc(Cl)c1	.	.	.	/	.	.
CC(=O)/C=C/c1ccccc1O	52	.	.	.	.	.
CCOc1ccc(-n2c(-c3ccc(OC)cc3)c[n+]3c2CCCCC3)cc1	.	.	.	77	.	.
CCCCn1c(N)c(N(CCOC)C(=O)c2ccc(S(=O)(=O)N3CCCCCC3)cc2)c(=O)[nH]c1=O	.	.	.	.	.	.
COc1ccc(S(=O)(=O)N2CCCCC2)cc1NC(=O)C1CC1C (stereo not given)	.	.	.	.	.	.
Cc1cc(-c2csc(Nc3ccccn3)n2)ccc1F	.	51	.	.	.	.
Cc1ccc(OCCN(C)C(=O)C2CCC(=O)N(CCCN3CCCC3=O)C2)cc1 (stereo not given)	.	.	.	.	.	.
CSCCC(NS(=O)(=O)c1ccc(C)cc1)C(=O)NC1CCCCCC1 (stereo not given)	.	.	.	.	.	.
C[C@@H]1CN([C@H](C)CO)C(=O)c2cc(NC(=O)Nc3ccc(C(F)(F)F)cc3)ccc2O[C@H]1CN(C)S(=O)(=O)c1ccccc1	.	55	.	.	.	.
O=C(NC1=NCCS1)c1cc2ccccc2o1	?	82	.	.	.	.
O=C(CCC(=O)N1CCN(S(=O)(=O)c2ccc([N+](=O)[O-])cc2)CC1)N1CCOCC1	.	.	.	.	.	.
Cc1cc(N=O)c(C)cc1O	/	.	.	/	.	.
